# Key:
# Assay in all cases: pooled miR-30 sensor sort-seq; sequence = guide strand
# Settings in all cases: shRNA
# [1] = target: CD1E
# [2] = target: CD27
# [3] = target: CD320
# [4] = target: CDC23
# [5] = target: CDH24
# [6] = target: CDH2
# [7] = target: CDH19
# [8] = target: CDH20
# [9] = target: CHCHD8
# [10] = target: CHD2
# [11] = target: CHEK1
# Also: reference of the scale not given here.
sequence,measurement,setting,value
AATATCTGGATCTCGAAGGGGT,sensor-assay potency score (higher = more potent),[1],0.0216
TTTCCTTCGTTGATGGAGGAAC,sensor-assay potency score (higher = more potent),[2],-0.814
TTGATCTATATTTCCTTCGTTG,sensor-assay potency score (higher = more potent),[2],-0.282
TGTAACGACAAGGCTCTGCAGG,sensor-assay potency score (higher = more potent),[2],-0.28
TCTCATTGGTTCCACAGCCGAG,sensor-assay potency score (higher = more potent),[3],-1.57
TTGCGCAGTTTCTTGTCAGTTC,sensor-assay potency score (higher = more potent),[3],-0.101
TAGTTGATTGAGTTTCTCGTAA,sensor-assay potency score (higher = more potent),[4],-0.361
TGCAAGTCTGTGCTGATGCTGA,sensor-assay potency score (higher = more potent),[5],-0.691
TTCCTCAATGACAAAGAACTGG,sensor-assay potency score (higher = more potent),[5],-0.774
TTCATCTCTGTCCAGGGCCCGG,sensor-assay potency score (higher = more potent),[5],-1.68
TTTATCTTTAAATTAAGCTGAG,sensor-assay potency score (higher = more potent),[6],-0.626
ATCAGTATTAGCTTCTTCGAGC,sensor-assay potency score (higher = more potent),[7],-1.26
TAGTATATTTCATCTCTGCATT,sensor-assay potency score (higher = more potent),[8],-0.967
TCGTTGACATCGCTGAGCGTGA,sensor-assay potency score (higher = more potent),[5],-0.691
TTCTATGGGAACCAAGTAGGGG,sensor-assay potency score (higher = more potent),[5],-0.879
TTTCTCAGGAAATAGAATCTGT,sensor-assay potency score (higher = more potent),[7],0.0652
TTTCTCGATCAAGTCCAGCTGC,sensor-assay potency score (higher = more potent),[6],-0.018
ATCCAGAACAGTGTACACCAGC,sensor-assay potency score (higher = more potent),[5],-0.986
TTTTGTCTTTTACTTATCGTTT,sensor-assay potency score (higher = more potent),[6],-0.959
TTGACCACGGTGACTAACCCGT,sensor-assay potency score (higher = more potent),[6],-0.441
TTGTCCTGGACAGTAAAGTTGG,sensor-assay potency score (higher = more potent),[5],-0.744
TAGGCTGGGTCAATGAGCGTGT,sensor-assay potency score (higher = more potent),[5],-0.193
TTGAGTTGTTGGTCACATCTGG,sensor-assay potency score (higher = more potent),[8],0.759
TATCATTGACATCTGAGAGGGT,sensor-assay potency score (higher = more potent),[8],0.944
TTGATTGTGACAGGAACACTTC,sensor-assay potency score (higher = more potent),[8],-0.452
TTCGAGTCCGCAGCAGAGCAGG,sensor-assay potency score (higher = more potent),[5],-1.36
TTTCTCTTAATAGTCACTGGAG,sensor-assay potency score (higher = more potent),[6],-0.274
TAGTCAAACACTAACAGGGAGT,sensor-assay potency score (higher = more potent),[6],-0.885
TTGGATAATCACTTCGTAGTAT,sensor-assay potency score (higher = more potent),[8],0.305
TTTCTTGCTTTCAAAACTCAGG,sensor-assay potency score (higher = more potent),[8],-0.799
TATTATCTCTTACATCATCTTC,sensor-assay potency score (higher = more potent),[6],-0.354
TTGATGACAATGTCAATGGGGT,sensor-assay potency score (higher = more potent),[6],0.314
TTGTACTTGTCCAAAAACCAAG,sensor-assay potency score (higher = more potent),[6],-1.35
TATTGGAATATATTCTCTCTGA,sensor-assay potency score (higher = more potent),[7],-0.596
ATAACTGTAACAGACACGGTTG,sensor-assay potency score (higher = more potent),[6],-0.196
TGGATTGTCGTTGATGTCTTGC,sensor-assay potency score (higher = more potent),[5],-0.503
TAGTATTCTTTGGCTTCTCTGT,sensor-assay potency score (higher = more potent),[8],-0.859
TGTAGTAGAAATGCTGACCATT,sensor-assay potency score (higher = more potent),[8],-0.339
TTCTTTGGCTTCTCTGTCCATG,sensor-assay potency score (higher = more potent),[8],-0.339
TATCTGAATGAAGCTTGCCGAC,sensor-assay potency score (higher = more potent),[8],-1.28
TTCATCTCTGCATTGATGCCTT,sensor-assay potency score (higher = more potent),[8],-0.00989
TATCTCTTACATCATCTTCTGG,sensor-assay potency score (higher = more potent),[6],-0.0628
TTTGTTTCAAAGTCGATTGGTT,sensor-assay potency score (higher = more potent),[6],0.586
TAGAGAAGCAACGCTCCGGATC,sensor-assay potency score (higher = more potent),[5],-0.845
TAAGCTGAGCAAAATCACCATT,sensor-assay potency score (higher = more potent),[6],-0.593
TGATGATGAACTCTGACTCGGG,sensor-assay potency score (higher = more potent),[8],-0.216
TCATCAATCACAAATACGGTGC,sensor-assay potency score (higher = more potent),[5],-0.0927
TCGTCTTTCTTCACCCGTTGGG,sensor-assay potency score (higher = more potent),[9],-0.227
TCATGCAATCCTTGAACGCCTG,sensor-assay potency score (higher = more potent),[9],-0.766
TAAGCCTTGATGAACCTTCGGA,sensor-assay potency score (higher = more potent),[10],0.0623
TATTACTCTTTCTACTATCTGA,sensor-assay potency score (higher = more potent),[10],0.18
TTCTTCTTGAGACCTTTTCTTA,sensor-assay potency score (higher = more potent),[10],-0.844
TTGCCGCCAGTCCTGGTGCTGG,sensor-assay potency score (higher = more potent),[9],-1.88
TTCCTTAATATTAAATCGCGAT,sensor-assay potency score (higher = more potent),[10],-0.656
TTTATTGATACAGATCTCTTTC,sensor-assay potency score (higher = more potent),[11],0.115
TAACTGACTATTCAAAAGCATA,sensor-assay potency score (higher = more potent),[11],-1.68
TGCATTGCTGACACACAGCTGT,sensor-assay potency score (higher = more potent),[10],-0.311
TGACACTTCATTCTCTCTCGTT,sensor-assay potency score (higher = more potent),[10],-0.0754
TTCTTCACATCAGCTATCCGTT,sensor-assay potency score (higher = more potent),[10],-0.528
TCAACAAGTAATCCGCTCGGGT,sensor-assay potency score (higher = more potent),[10],-0.663
TTTCTTATGAGCCATCTTGTAT,sensor-assay potency score (higher = more potent),[10],-1.08
TTCTTCACCCGTTGGGTCCAGG,sensor-assay potency score (higher = more potent),[9],-0.933
TTGCACTTGTTGACACTTCATT,sensor-assay potency score (higher = more potent),[10],-0.8
ATCGTCTTTCTTCACCCGTTGG,sensor-assay potency score (higher = more potent),[9],-0.879
TCTTCCTCTATAATCTTGCTGG,sensor-assay potency score (higher = more potent),[9],-0.27
TTATCTGTGTGGAAAGAGCGGT,sensor-assay potency score (higher = more potent),[10],-0.167
TTCTTGCCTCCTCTGCAGCTCC,sensor-assay potency score (higher = more potent),[9],-1.23
TTTTGCACCAGGAATGAGCTAG,sensor-assay potency score (higher = more potent),[10],0.429
TTTATCTGTCTCCACCGGCAGA,sensor-assay potency score (higher = more potent),[10],-1.04
TAGCACCTTATGAAGACTCTGG,sensor-assay potency score (higher = more potent),[10],-0.21
TTCTTCTAGCTCCTTCTGCCGC,sensor-assay potency score (higher = more potent),[10],-0.813
TAACCTGATTCATACAACTTTT,sensor-assay potency score (higher = more potent),[11],-1.09
TATTTTATCATCCATTTCTAAC,sensor-assay potency score (higher = more potent),[11],-1.06
TTGATTGTTGGACCTCTCCTTT,sensor-assay potency score (higher = more potent),[10],-0.473
TGTCTCTTGAACTCCAATCCAT,sensor-assay potency score (higher = more potent),[11],-0.483
ATAAATTTCTTCTAGCTCCTTC,sensor-assay potency score (higher = more potent),[10],1.15
TTCCTCTATAATCTTGCTGGGT,sensor-assay potency score (higher = more potent),[9],-1.07
TTTAAAGCTACAAATCGTGGTC,sensor-assay potency score (higher = more potent),[10],0.518
TTTCATTGGACTTTTTTCCAAG,sensor-assay potency score (higher = more potent),[10],-0.762
TAAACTGTGATAGAAGTTCATC,sensor-assay potency score (higher = more potent),[10],-0.983
TATGACAGCTGTTTGTGCCAGT,sensor-assay potency score (higher = more potent),[9],0.271
TTGTTCTTGCCTCCTCTGCAGC,sensor-assay potency score (higher = more potent),[9],-1.04
TTGCCTCCTCTGCAGCTCCTCT,sensor-assay potency score (higher = more potent),[9],-1.69
TTGTTTTCCAGGATCGTCCGGC,sensor-assay potency score (higher = more potent),[10],-0.196

# Source: the OligoGym collection
